Data published in PubChem BioAssay (NCI).
Compounds without any hit were thinned out: in the full panel of roughly 83,000, 20% have a hit.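 Note: values are percent growth. 100 is the growth of untreated cells, values between 100 and 0 indicate rising inhibition; between -100 and 0 indicates cell death.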 Active and inactive are the calls of the source. Rule for the calls: active = growth percent below 10; inactive = the rest.

Each compound was assayed on SF-268 CNS (assay: NCI-60 one-dose screen, 48 h (100 = growth as untreated, 0 = no growth, -100 = all killed)). Conditions: 10 µM unless noted.

Row | Structure (SMILES) | growth
1 | COc1ccc(Nc2ncccc2C(=O)NCc2cn(Cc3cccc(Oc4ccccc4)c3)nn2)c(OC)c1 | 36.6% (inactive)
2 | N/C(=N\S(=O)(=O)c1ccccc1)Nc1nc2ccccc2s1 | 92.2% (inactive)
3 | O=S(=O)(NCCCNc1nccc(-n2ccc3cccnc32)n1)c1cccc(C(F)(F)F)c1 | 95.5% (inactive)
4 | COc1cc(NC(N)=NCCC(C)(C)Oc2ccc(C(F)(F)F)cc2)ncc1C#N | 30.8% (inactive)
5 | COc1ccc2c(c1)[nH]c(=O)c1c3cc(OC)ccc3cn21 | -3.31% (active)
6 | FC(F)(F)c1cccc(-c2cn3c(ccc4ccccc43)n2)c1 | 98.7% (inactive)
7 | COc1ccc(CN2CCc3c(Sc4ccccc4)nc(N)nc3C2=O)c(OC)c1 | 67.3% (inactive)
8 | COc1ccc(Nc2ncccc2C(=O)NCc2cn(Cc3cccc(Oc4ccccc4)c3)nn2)cc1 | 50% (inactive)
9 | CCN(CC)CCC(CNc1ccnc2cc(Cl)ccc12)c1ccc(Cl)cc1 (centres undefined) | -8.09% (active)
10 | Cc1ccc(S(=O)(=O)C2=C3C(=C(c4ccccc4)c4ccccc43)CN(S(=O)(=O)c3ccc(C)cc3)C2)cc1 | 45.3% (inactive)
11 | O=C1C(Cl)=C(Nc2ccccn2)C(=O)c2ccccc21 | 58.8% (inactive)
12 | COc1cc(/C=C/C(=O)N2CCN(C(=O)/C=C/c3cc(OC)c(OC)c(OC)c3)CC2)cc(OC)c1OC | 118% (inactive)
13 | c1ccc(-c2nnc(-c3ccccn3)s2)nc1 | 95.4% (inactive)
14 | Cc1c(C(=O)/C=C/c2csc3ccccc23)[n+](=O)c2ccccc2n1[O-] | 44% (inactive)
